Measured values from the supplement of paper PMC6555819.

Legend:
Assay in all cases: PBM binding z-score (relative to random genomic background probes); higher = stronger binding; sequences stand for … in GC…GCGATTGACAGCGTAGAATGAAGG
[1] = system: FXR:RXRa (NR concentration 270 nM, RXRa partner concentration 90 nM)
Method in brief: (§1)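 Probes were double-stranded and carried 34-nt variable regions with direct-repeat seeds, single-nucleotide variants, half-site ablations and random human genomic background sequences, printed on custom Agilent 4×180K protein-binding microarrays. Arrays were incubated 1 h with ligand-free nuclear receptor dimers in PBS pH 7.4, 2% milk, 0.02% Triton X-100, 1 mM DTT, 0.2 mg/mL BSA and 0.4 mg/ml salmon testes DNA. Antibodies against each partner (one per run) detected binding, and scanned fluorescence was regression-normalized. Binding z-scores use the random background probes as reference.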

[2] = system: LXRa:RXRa (NR concentration 270 nM, RXRa partner concentration 90 nM)
Method in brief: as §1

[3] = system: LXRa homodimer (NR concentration 270 nM)
Method in brief: as §1

[4] = system: LXRb:RXRa (NR concentration 270 nM, RXRa partner concentration 90 nM)
Method in brief: as §1

[5] = system: LXRb homodimer (NR concentration 270 nM)
Method in brief: as §1

[6] = system: PPARa:RXRa (NR concentration 270 nM, RXRa partner concentration 90 nM)
Method in brief: as §1

[7] = system: PPARg:RXRa (NR concentration 180 nM, RXRa partner concentration 90 nM)
Method in brief: as §1

[8] = system: PPARg:RXRa 270nM:90nM, anti-RXR (NR concentration 270 nM, RXRa partner concentration 90 nM)
Method in brief: as §1

[9] = system: PPARg:RXRa 30nM:10nM, anti-RXR (NR concentration 30 nM, RXRa partner concentration 10 nM)
Method in brief: as §1

[10] = system: PPARg:RXRa 90nM:30nM, anti-RXR (NR concentration 90 nM, RXRa partner concentration 30 nM)
Method in brief: as §1

[11] = system: PPARg:RXRa DBDmut IVT, anti-RXR (DBD mutation: RXRa K156A/R161A, NR concentration 270 nM, RXRa partner concentration 90 nM)
Method in brief: as §1

[12] = system: PPARg:RXRa IVT, anti-PPARg (NR concentration 270 nM, RXRa partner concentration 90 nM)
Method in brief: as §1

[13] = system: PPARg DBDmut:RXRa IVT, anti-PPARg (DBD mutation: PPARg1 K132A/R137A, NR concentration 270 nM, RXRa partner concentration 90 nM)
Method in brief: as §1

[14] = system: PPARg DBDmut IVT, anti-PPARg (DBD mutation: PPARg1 K132A/R137A, NR concentration 270 nM)
Method in brief: as §1

[15] = system: PPARg homodimer (NR concentration 180 nM)
Method in brief: as §1

[16] = system: PXR:RXRa (NR concentration 270 nM, RXRa partner concentration 90 nM)
Method in brief: as §1

[17] = system: PXR homodimer (NR concentration 270 nM)
Method in brief: as §1

[18] = system: RARa:RXR (NR concentration 270 nM, RXRa partner concentration 90 nM)
Method in brief: as §1

[19] = system: RARa homodimer (NR concentration 270 nM)
Method in brief: as §1

[20] = system: RARb:RXRa (NR concentration 270 nM, RXRa partner concentration 90 nM)
Method in brief: as §1

Row | Sequence | PBM binding z-score [1] | PBM binding z-score [2] | PBM binding z-score [3] | PBM binding z-score [4] | PBM binding z-score [5] | PBM binding z-score [6] | PBM binding z-score [7] | PBM binding z-score [8] | PBM binding z-score [9] | PBM binding z-score [10] | PBM binding z-score [11] | PBM binding z-score [12] | PBM binding z-score [13] | PBM binding z-score [14] | PBM binding z-score [15] | PBM binding z-score [16] | PBM binding z-score [17] | PBM binding z-score [18] | PBM binding z-score [19] | PBM binding z-score [20]
1 | CAAACTAGATCACCGGAAGGTCAAAGTCCGCATG | 3.07 | 3.21 | 3.33 | 3.19 | 1.2 | 3.85 | 2.04 | 2.62 | 0.824 | 1.84 | 3.34 | 3.13 | 0.538 | 0.366 | 2.31 | 3.54 | 1.53 | 3.99 | 1.63 | 3.21
2 | CAAACTAGGTCAAGGCCAAAGTCGGTTTGTGCCA | 3.98 | 2.52 | 0.111 | 1.71 | -0.0886 | 4.91 | 8.07 | 6.77 | 4.34 | 6.26 | 8.27 | 8.75 | 3.6 | 3.41 | 3.12 | 1.8 | -0.0922 | 2.28 | -0.0524 | 4.25
3 | CTTAGCAGGCCAGGGTCACTCAAGCATTTCGCTT | 2.22 | 1.69 | -0.276 | 2.19 | -0.331 | 3.33 | 0.864 | 1.93 | -0.113 | 1.06 | 1.45 | 1.72 | -0.582 | -0.865 | 0.785 | 2.67 | -0.227 | 3.2 | -0.241 | 2.81
4 | CACGAAAGGTCGTGCTCAGGTGAGTATACCAAAC | 5.58 | 4.3 | 0.166 | 3.44 | 0.848 | 4.88 | 3.14 | 3.97 | 1.14 | 2.72 | 1.16 | 1.86 | 0.523 | 0.745 | 1.9 | 3.35 | 0.154 | 4.28 | -0.1 | 4.13
5 | TGAATGAGGTTATAAGATCAGGTAACGTTGCAAA | 1.34 | 1.33 | -0.261 | 1.28 | 0.248 | 2.76 | 1.42 | 1.99 | 1.02 | 1.46 | 1.19 | 1.74 | 0.858 | 0.555 | 0.252 | 0.996 | 0.0498 | 1.59 | 0.49 | 1.12
6 | TGGAGTAGGTTAGGGGCATTCAGAATGGCGTCGA | 1.13 | 0.934 | 0.271 | 1.91 | 1.89 | 1.98 | 2.21 | 3.05 | 1.46 | 2.46 | 2.77 | 3.44 | 1.09 | 0.719 | 2.02 | 1.18 | 1.43 | 0.932 | 0.935 | 1.6
7 | CCTAGTTTGTCAAGGTCACACACGCTATAGGTAC | 4.49 | 4.38 | 3.27 | 3.87 | 1.42 | 4.14 | 2.44 | 2.78 | 0.971 | 1.93 | 1.6 | 2.96 | 1.92 | 1.48 | 4.48 | 4.71 | 5.83 | 4.57 | 2.66 | 4.18
8 | ACAGACAGGTGATGAAGCTAACTCAGGCTATCAT | -0.132 | -0.408 | -0.326 | -0.472 | -0.446 | -0.116 | 0.522 | -0.13 | -0.153 | -0.11 | -0.036 | -0.28 | 0.338 | 0.232 | 0.0494 | -0.231 | 0.283 | 0.275 | -0.315 | -0.112
9 | ATCGAAAGTTCGAAGGTGAGTATACCCACCCGAA | 0.822 | 1.16 | 0.11 | 0.739 | -0.0356 | 1.9 | 1.07 | 1.17 | 0.177 | 0.844 | 0.0334 | 0.537 | 0.525 | 0.231 | 0.595 | 1.16 | -0.00599 | 1.67 | -0.2 | 2.07
10 | TCTCGGAGGACACGAAGCTCAGAGCTTTCCAGAG | 0.39 | -0.167 | -0.771 | -0.53 | -1.25 | -0.0868 | -0.122 | 0.617 | 1.74 | 1.27 | 1.41 | -0.21 | -1.23 | -1.14 | -0.926 | -0.254 | -0.712 | -0.204 | -0.988 | 1.24
11 | GCTATTACTTGAAAGGGCAACCGAATGATTCTCG | 0.128 | 0.738 | 0.277 | 0.831 | 0.248 | 1 | 0.583 | 0.184 | 0.177 | 0.0562 | 0.661 | 0.239 | -0.509 | 0.326 | 0.811 | 0.499 | -0.0796 | 0.627 | 0.826 | 2.17
12 | ATCGATAGGTCGTGAGGTGAGTATACAGAAAGGC | 1.25 | 1.3 | -0.0722 | 1.07 | 0.187 | 2.43 | 1.32 | 1.08 | 0.506 | 0.989 | -0.14 | 1.35 | 1 | 0.371 | 0.792 | 1 | 0.158 | 1.94 | 0.167 | 1.97
13 | CCGAGTAGGTTATGGGGCATTGAGGCAACGGTGA | 0.345 | 0.579 | -0.265 | 0.437 | -0.0283 | 2.09 | 3.48 | 4.63 | 2.18 | 4.57 | 3.23 | 3.52 | -0.234 | 0.034 | 1.19 | -0.0257 | 0.241 | 0.37 | 0.756 | 0.976
14 | CGTCAAAGTTCAACTAAGGTAGCGTAAAGCACGC | 6.83 | 6.17 | 3.78 | 4.01 | 1.98 | 4.8 | 4.84 | 5.37 | 1.94 | 4.03 | 0.387 | 1.51 | -0.0827 | 0.743 | 3.4 | 5.03 | 4.13 | 3.8 | 2.16 | 5.15
